Source: PubChem (National Center for Advancing Translational Sciences (NCATS))
FMDV inh: antivirals against foot and mouth disease virus. FMDV antiviral cell-based qHTS. Potency, µM (doses to about 57.9 µM), usual class: inhibitors. hit rate 1.2% among 410,000. AID 1159524; calls by dose curve; tested in HEK293T cells; also: read-out not given here; nearly all actives have a fitted effect of over 45% in size
Lassa entry inh: Lassa virus entry inhibition. Lassa virus pseudotype entry inhibition, cell reporter. Potency, µM (highest dose often 37.9 µM), hits mostly inhibitors. hit rate 1.2% among 300,000. AID 540256; calls by dose curve; tested in HEK293 cells; also: nearly all actives have a fitted effect of over 50% in size
HCMV antiviral: human cytomegalovirus inhibition; HFF cells, HCMV-luciferase reporter, 72 h; hits give low values; activity change, negative = inhibition, % at 57.5 µM; hit rate 4.5% among 410,000; AID 1259415; in the data active = activity change below about -60%; inconclusive = no clear call, values can overlap the other calls; inactive = above about -39%
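Two-dose cell screen: HFF monolayers treated with compounds and infected with luciferase-expressing HCMV at 1 PFU/cell, 72 h at 37C, then lysed for luciferase measurement.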
Vaccinia mCherry: vaccinia inhibition (mCherry reporter); AID 720579; Potency, µM (highest dose often 36.5 µM), usual class: inhibitors; hit rate 0.63% among 310,000; Vaccinia virus mCherry reporter infection, fluorescence; calls by dose curve; tested in A549 cells; also: nearly all actives have a fitted effect of over 35% in size
MARV entry inh: Marburg virus entry inhibition; Marburg virus pseudotyped entry inhibition, cell reporter; Potency, µM (titrated, usually from 37.8 µM), usual class: inhibitors; hit rate 1.8% among 300,000; AID 540276; calls by dose curve; tested in HEK293 cells
Vaccinia Venus: inhibitors of vaccinia virus (Venus reporter); Potency, µM (series often up to 36.5 µM), most hits filed as inhibitors; hit rate 0.46% among 330,000; Vaccinia virus Venus reporter expression, fluorescence; calls by dose curve; tested in A549 cells; also: nearly all actives have a fitted effect of over 30% in size
Large screens that a line does not name were inactive. Most compounds without a hit are left out; they make up all but 6.5% or so of the library.

O=C(O)c1ccc(CN2C(=O)c3cccc4c([N+](=O)[O-])ccc(c34)C2=O)cc1	FMDV inh inconclusive, MARV entry inh inconclusive (no result: HCMV antiviral)
COc1ccc(-c2nc3ccccn3c2Nc2ccccc2C)cc1	none (no result: FMDV inh, Lassa entry inh, HCMV antiviral, MARV entry inh)
Cc1ccc(-n2sc3ccccc3c2=O)cc1	Lassa entry inh inconclusive, MARV entry inh 3.2µM
O=S(=O)(c1ccc2ccccc2c1)N1CCN(c2nc(-c3ccccc3)nc3ccccc23)CC1	none (no result: FMDV inh, Lassa entry inh, HCMV antiviral, MARV entry inh)
Cc1[nH]c2ccccc2c1C(=O)C(=O)N1c2ccccc2CC1C (stereo not drawn)	FMDV inh inconclusive, HCMV antiviral -61.8, Vaccinia mCherry inconclusive, MARV entry inh inconclusive, Vaccinia Venus inconclusive
Cn1nc(CC(=O)NC2CCCCCC2)c2ccccc2c1=O	FMDV inh inconclusive, HCMV antiviral -72.2 (no result: Lassa entry inh, MARV entry inh)
NNC(=O)/C(=N/Nc1ccccc1)S(=O)(=O)c1ccc(Cl)cc1	Lassa entry inh 16µM, Vaccinia mCherry inconclusive, MARV entry inh inconclusive
Cc1cc2c(c(-c3ccc(Cl)cc3)c1)OC(CNC(=O)CCC(=O)N(C)C)C2 (stereo not drawn)	none (no result: Lassa entry inh, HCMV antiviral, MARV entry inh)
COc1ccc(NC(=O)/C=C/c2ccccc2)cn1	none
CCOCCCNC(=O)CCc1ccc(-n2cnc3cccnc32)cc1	HCMV antiviral -67
C[C@H]1CCC[C@H](O)CCCCCc2cc(O)cc(O)c2C(=O)O1	FMDV inh 11.2µM, HCMV antiviral -98.0, Vaccinia Venus inconclusive (no result: Lassa entry inh)
COc1cccc([C@@H]2Oc3ccc(Br)cc3C(=O)[C@@H]2OC(=O)Nc2cc(OC)c(OC)c(OC)c2)c1	none (no result: FMDV inh, Lassa entry inh, HCMV antiviral, Vaccinia mCherry, Vaccinia Venus)
O=C(Nc1ccc(-c2csc(Nc3ccccc3)n2)cc1)c1cc([N+](=O)[O-])cc(C(F)(F)F)c1	FMDV inh 25µM, HCMV antiviral -74, Vaccinia mCherry 16µM, Vaccinia Venus inconclusive (no result: Lassa entry inh, MARV entry inh)
CSc1ccc(CCNC(=O)C(C)n2nc(C)c3c(C)n(-c4ccccc4)nc3c2=O)cc1 (stereo not drawn)	FMDV inh inconclusive (no result: MARV entry inh)
C#CCOCCOCCOCCNc1nc(N2CCN(C(=O)CCCCCCCCCCNC(=O)[C@@H](CCSC)n3cc(CCO)nn3)CC2)nc(N2CCN(C(=O)CCCCCCCCCCNC(=O)[C@H]([C@@H](C)CC)n3cc(CCCCN=C(N)N)nn3)CC2)n1	FMDV inh inconclusive, Vaccinia mCherry inconclusive, Vaccinia Venus 8.9µM (no result: Lassa entry inh, HCMV antiviral, MARV entry inh)
CC(=O)Nc1ccccc1-c1nc(CNC(=O)c2cccc(-n3cccn3)c2)c(C)o1	FMDV inh inconclusive (no result: Lassa entry inh, HCMV antiviral, MARV entry inh)
COC(=O)c1c(NC(=O)c2ccc(C(=O)c3ccccc3)cc2)sc2c1CC(C)(C)NC2(C)C	Vaccinia Venus inconclusive (no result: Lassa entry inh, MARV entry inh)
O=C1C(=Cc2ccccc2[N+](=O)[O-])Cc2ccccc21	FMDV inh inconclusive, HCMV antiviral -96, Vaccinia mCherry inconclusive, Vaccinia Venus inconclusive (no result: Lassa entry inh, MARV entry inh)
CC1(C)CC(=O)C2=C(C1)OC(N)=C(C#N)C2C#Cc1ccccc1 (stereo not drawn)	FMDV inh inconclusive, MARV entry inh inconclusive
COc1ccc(S(=O)(=O)c2c(C(=O)c3ccc(C)c(C)c3)cnc3ccc(C)cc23)cc1	HCMV antiviral inconclusive, MARV entry inh inconclusive (no result: Lassa entry inh)
c1cc2c(cc1C1=NNC(=NC3CC3)SC1)OCCO2	FMDV inh inconclusive, Lassa entry inh 0.29µM, HCMV antiviral -90, MARV entry inh 0.33µM (no result: Vaccinia mCherry, Vaccinia Venus)
COc1ccc(CCNC(=O)COc2coc(CN3c4ccccc4CC3C)cc2=O)cc1OC (stereo not drawn)	FMDV inh 22µM, Lassa entry inh inconclusive, HCMV antiviral inconclusive, MARV entry inh inconclusive
CC(=O)Nc1sc2c(c1-c1nc3ccccc3s1)CCN(C(C)C)C2	Vaccinia mCherry 13µM, Vaccinia Venus 10µM (no result: Lassa entry inh, HCMV antiviral, MARV entry inh)
O=C(Nc1ccc(N2CCOCC2)cc1)c1ccc(COc2ccccc2)cc1	HCMV antiviral -73, MARV entry inh inconclusive
Cc1ccc2nc(/C=C/c3ccc(N(C)C)cc3)ccc2c1	none (no result: FMDV inh, Lassa entry inh, HCMV antiviral, MARV entry inh)
COC(=O)[C@@H]1CC[C@H](C)[C@@H](c2ccc(C)cc2)N1C(=O)c1ccc(C=NOC[C@H]2O[C@H](c3ccccc3)C=C[C@H]2Oc2ccc(OC)cc2)cc1	none (no result: FMDV inh, Lassa entry inh, HCMV antiviral, Vaccinia mCherry, Vaccinia Venus)
CCOc1ccc(NCc2cccn2-c2nnc(N3CCC(C(=O)NCc4ccc(C)cc4)CC3)s2)cc1	FMDV inh inconclusive, HCMV antiviral -76, Vaccinia mCherry inconclusive, MARV entry inh inconclusive, Vaccinia Venus inconclusive (no result: Lassa entry inh)
Cn1c(=O)c2c(-c3ccccc3)n3c4ccccc4nc(-c4ccccc4)c3c2n(C)c1=O	FMDV inh inconclusive, Lassa entry inh inconclusive
Cc1cccc(Nc2nc3c(S(=O)(=O)c4ccccc4)nnn3c3ccccc23)c1	none
CCOC(=O)c1c(C)[nH]c(C(=O)N/N=C/c2cc([N+](=O)[O-])ccc2O)c1C	Lassa entry inh 6.5µM, MARV entry inh inconclusive
O=C(N/N=C/c1cc(Br)ccc1O)C(=O)Nc1ccccc1OC(F)(F)C(F)F	Lassa entry inh inconclusive, HCMV antiviral -105, MARV entry inh inconclusive (no result: Vaccinia mCherry, Vaccinia Venus)
O[Si](CCCN1CCCCC1)(c1ccc(F)cc1)C1CCCCC1 (stereo not drawn)	FMDV inh inconclusive, Lassa entry inh 5.17µM, MARV entry inh 2.82µM
C=CCn1c(C(C)NC(=O)CCC)nc2ccccc21 (stereo not drawn)	HCMV antiviral -62 (no result: FMDV inh)
COc1ccc(CN2CCCC(c3nc(C)ncc3-c3ccc(F)cc3)C2)c(OC)c1OC (stereo not drawn)	none (no result: Lassa entry inh, HCMV antiviral, MARV entry inh)
